Results on 15 compounds are retold here after PubChem BioAssay (NCI).

The structures appear in SMILES notation. The panel holds about 83,000 compounds, 20% with a hit somewhere; the sample as a whole holds those more often.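 Percent growth is the endpoint: 0 to 100 indicates growth inhibition (40 means 60% inhibition), 0 means no net growth, and negative values indicate cell death.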 A number with no mark means an inactive call. The calls were made as follows: active = growth percent below 10; inactive = the rest.

This test deals with IGROV1 ovarian. The test is described as follows: NCI-60 one-dose screen, 48 h (100 = growth as untreated, 0 = no growth, -100 = all killed). To be noted: 10 µM unless noted.
As to `CC1(C)CC(=O)C2=C(C1)C(c1ccc(Cl)cc1)n1ncc(C#N)c1N2` (stereo not given), the growth is 85.7%.
Then `CCOC(=O)C1=C(CCl)N(C)C(=O)NC1c1ccc2c(c1)OCO2` (stereo not given), with 74.6%.
Then `COc1ccc(-c2cc(C(=O)N3N=C(c4ccc(N)cc4)CC3c3ccc(Cl)cc3)c3ccccc3n2)cc1` (stereo not given), with 43.9%; and `Cn1cc(-c2csc(-c3cn(C)c4ccccc34)n2)c2cnccc21`, with 68.5%.
Regarding `CC(C)c1ccc2c(c1)CC[C@H]1[C@](C)(C(=O)OCC#CCN3CCCC3)CCC[C@]21C`, the growth is 90.5%.
Consider `Cc1cc(=O)n(C(=S)Nc2ccc(Cl)cc2)c2cc(O)ccc12`, for which the growth was 102%.
With `O=C1Nc2ccc(Cl)cc2/C1=C/c1ccc[nH]1` the figure was 58.2%.
Then `COc1nc(/C=C\Nc2ccc3c(c2)OCCOCCOCCOCCO3)nc(OC)n1`, with 97.2%; and `CC1=C2CC/C(C)=C/CC[C@]3(C)O[C@H]3CC/C(C)=C/[C@H]2OC1`, with 103%.
Then `CCN1C(=O)N(CC)C2C1NN=c1s/c(=C\c3ccc(OC)cc3)c(=O)n12` (stereo not given), with 19.6%.
For `Cc1nn(C)c2ncnc(N/N=C/c3cccc(O)c3O)c12`, the growth is 15.4%.
With `CC(C)C1C2=C(NCCN1C(=O)c1ccncc1)C(C)(C)N(Cc1ccccc1)C2=O` (stereo not given) the figure was 101%; with `CN(C)c1ccc(C(=S)c2ccc(N(C)C)cc2)cc1`, 59.3%.
Then `CSc1ccc(N2C(=N)C(=S)N(c3ccc(C)cc3)C2=O)cc1`, with 103%; and `CCOC(=O)C/C(=N\Nc1cc(=O)[nH]c2ccc(C)cc12)C(=O)OCC`, with 98%.
